Paper PMC7862700, “An all-to-all approach to the identification of sequence-specific readers for epigenetic DNA modifications on cytosine”

Legend:
Assay in all cases: DAPPL (digital affinity profiling via proximity ligation, sequencing); 10 mM Tris-HCl pH 7.5, 50 mM NaCl, 1 mM DTT, 4% glycerol, room temperature, 30 min; GST-TFs on glutathione beads, 16-mer random dsDNA library, 0.1% formaldehyde crosslink after washing; high values mean tight binding
FLI1 = molecular target: T1, FLI1 (Homo sapiens, UniProt Q01543 1-452); conditions: protein: recombinant; tags: N-terminal GST; dsDNA, one strand shown
T1 sequence: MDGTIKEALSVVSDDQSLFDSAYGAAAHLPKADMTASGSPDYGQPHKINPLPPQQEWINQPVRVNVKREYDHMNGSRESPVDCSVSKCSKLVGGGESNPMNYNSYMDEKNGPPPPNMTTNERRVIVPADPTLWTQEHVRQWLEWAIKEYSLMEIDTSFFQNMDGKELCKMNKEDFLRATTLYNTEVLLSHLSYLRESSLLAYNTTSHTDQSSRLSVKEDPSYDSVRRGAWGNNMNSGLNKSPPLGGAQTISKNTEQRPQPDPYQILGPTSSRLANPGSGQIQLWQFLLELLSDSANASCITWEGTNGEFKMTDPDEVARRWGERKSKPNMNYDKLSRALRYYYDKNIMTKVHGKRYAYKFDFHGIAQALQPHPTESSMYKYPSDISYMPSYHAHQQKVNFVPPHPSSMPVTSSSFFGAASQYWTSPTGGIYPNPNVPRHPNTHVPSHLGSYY
In short: (§1)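 Pools of DNA-barcoded human transcription factors, expressed in yeast as GST fusions on glutathione beads and combined with a tag-only sample, were incubated with 200 nmole of a 16-mer random double-stranded DNA library. Incubation took 30 min at room temperature in Tris/NaCl/DTT/glycerol buffer and was followed by washing, 0.1% formaldehyde crosslinking, proximity ligation (BsaI/T4 ligase, 1 h, 37 °C), PCR amplification and sequencing on an Illumina NextSeq500. Binding signal is the ratio of a hexamer's read frequency for a factor to its frequency for the tag-only sample.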

ELK1 = molecular target: T2, ELK1 (Homo sapiens, UniProt P19419 1-428); conditions: protein: recombinant; tags: N-terminal GST; dsDNA, one strand shown
T2 sequence: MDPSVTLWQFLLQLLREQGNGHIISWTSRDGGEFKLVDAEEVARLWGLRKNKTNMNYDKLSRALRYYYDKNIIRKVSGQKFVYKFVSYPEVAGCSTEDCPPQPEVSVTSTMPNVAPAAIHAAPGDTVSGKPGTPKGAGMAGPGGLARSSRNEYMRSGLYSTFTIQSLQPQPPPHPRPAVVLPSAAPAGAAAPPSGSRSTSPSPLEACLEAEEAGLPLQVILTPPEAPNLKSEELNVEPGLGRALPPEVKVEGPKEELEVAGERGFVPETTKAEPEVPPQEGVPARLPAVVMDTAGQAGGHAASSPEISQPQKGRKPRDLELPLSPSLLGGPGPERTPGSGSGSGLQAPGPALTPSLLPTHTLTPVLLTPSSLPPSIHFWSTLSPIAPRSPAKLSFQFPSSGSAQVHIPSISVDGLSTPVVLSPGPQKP
In short: as §1

GABPA = molecular target: T3, GABPA (Homo sapiens, UniProt Q06546 1-454); conditions: protein: recombinant; tags: N-terminal GST; dsDNA, one strand shown
T3 sequence: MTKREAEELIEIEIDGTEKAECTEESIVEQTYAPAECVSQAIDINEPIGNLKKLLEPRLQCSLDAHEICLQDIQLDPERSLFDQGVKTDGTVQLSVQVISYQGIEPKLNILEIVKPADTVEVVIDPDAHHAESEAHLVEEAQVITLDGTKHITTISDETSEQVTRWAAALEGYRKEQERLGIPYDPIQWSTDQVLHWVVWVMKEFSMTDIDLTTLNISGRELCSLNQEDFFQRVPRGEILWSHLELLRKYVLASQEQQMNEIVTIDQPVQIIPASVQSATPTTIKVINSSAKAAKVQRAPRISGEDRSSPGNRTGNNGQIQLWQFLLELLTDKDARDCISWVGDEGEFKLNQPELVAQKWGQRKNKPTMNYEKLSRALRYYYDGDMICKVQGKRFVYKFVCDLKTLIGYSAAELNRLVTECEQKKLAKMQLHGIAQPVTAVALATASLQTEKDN
In short: as §1

ERG = molecular target: T4, ERG (Homo sapiens, UniProt P11308 1-479); conditions: protein: recombinant; tags: N-terminal GST; dsDNA, one strand shown
T4 sequence: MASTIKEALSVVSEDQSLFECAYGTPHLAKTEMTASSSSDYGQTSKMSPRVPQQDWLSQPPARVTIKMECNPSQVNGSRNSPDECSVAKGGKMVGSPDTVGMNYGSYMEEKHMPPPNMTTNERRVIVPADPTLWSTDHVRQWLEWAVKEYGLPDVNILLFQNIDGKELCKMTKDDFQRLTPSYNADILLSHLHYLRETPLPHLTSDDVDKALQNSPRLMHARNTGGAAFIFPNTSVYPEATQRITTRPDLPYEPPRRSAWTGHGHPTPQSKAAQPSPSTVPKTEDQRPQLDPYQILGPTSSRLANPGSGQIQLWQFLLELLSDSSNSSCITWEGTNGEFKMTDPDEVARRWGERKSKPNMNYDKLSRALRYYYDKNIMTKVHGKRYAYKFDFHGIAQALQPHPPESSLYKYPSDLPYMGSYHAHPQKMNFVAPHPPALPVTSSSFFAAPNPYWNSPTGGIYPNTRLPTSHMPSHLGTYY
In short: as §1

ELF1 = ELF1 (Homo sapiens, UniProt P32519 1-619); conditions: protein: recombinant; tags: N-terminal GST; dsDNA, one strand shown
In short: as §1

EHF = molecular target: T5, EHF (Homo sapiens, UniProt Q9NZC4 1-300); conditions: protein: recombinant; tags: N-terminal GST; dsDNA, one strand shown
T5 sequence: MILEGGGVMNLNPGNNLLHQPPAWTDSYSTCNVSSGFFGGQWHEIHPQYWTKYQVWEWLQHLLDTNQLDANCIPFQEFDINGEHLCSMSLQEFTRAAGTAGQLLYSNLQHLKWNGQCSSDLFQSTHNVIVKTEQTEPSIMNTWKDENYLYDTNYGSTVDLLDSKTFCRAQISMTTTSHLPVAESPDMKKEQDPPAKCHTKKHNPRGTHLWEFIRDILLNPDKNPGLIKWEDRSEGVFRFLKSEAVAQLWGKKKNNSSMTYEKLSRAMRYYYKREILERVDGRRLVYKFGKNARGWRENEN
In short: as §1

SPI1 = SPI1 (Homo sapiens, UniProt P17947 1-270); conditions: protein: recombinant; tags: N-terminal GST; dsDNA, one strand shown
In short: as §1

ELK3 = molecular target: T6, ELK3 (Homo sapiens, UniProt P41970 1-407); conditions: protein: recombinant; tags: N-terminal GST; dsDNA, one strand shown
T6 sequence: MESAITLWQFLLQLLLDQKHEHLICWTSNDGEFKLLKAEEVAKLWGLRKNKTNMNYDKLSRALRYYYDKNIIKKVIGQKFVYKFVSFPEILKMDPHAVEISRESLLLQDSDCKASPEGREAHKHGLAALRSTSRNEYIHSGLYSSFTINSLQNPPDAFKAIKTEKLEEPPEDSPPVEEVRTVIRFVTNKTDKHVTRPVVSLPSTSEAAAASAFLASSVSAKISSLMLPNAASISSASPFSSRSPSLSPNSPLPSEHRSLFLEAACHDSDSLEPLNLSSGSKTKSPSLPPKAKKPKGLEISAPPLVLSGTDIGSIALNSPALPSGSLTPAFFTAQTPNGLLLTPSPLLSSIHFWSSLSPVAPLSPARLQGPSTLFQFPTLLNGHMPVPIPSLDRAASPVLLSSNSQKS
In short: as §1

FEV = molecular target: T7, FEV (Homo sapiens, UniProt Q99581 1-238); conditions: protein: recombinant; tags: N-terminal GST; dsDNA, one strand shown
T7 sequence: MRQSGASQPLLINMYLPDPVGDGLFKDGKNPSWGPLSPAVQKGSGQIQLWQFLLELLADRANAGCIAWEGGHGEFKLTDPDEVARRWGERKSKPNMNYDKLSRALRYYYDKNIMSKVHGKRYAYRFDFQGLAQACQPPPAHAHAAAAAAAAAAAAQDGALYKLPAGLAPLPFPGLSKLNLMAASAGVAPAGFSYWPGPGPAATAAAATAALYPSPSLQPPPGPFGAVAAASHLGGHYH
In short: as §1

ETV5 = ETV5 (Homo sapiens, UniProt P41161 1-510); conditions: protein: recombinant; tags: N-terminal GST; dsDNA, one strand shown
In short: as §1

HSF1 = HSF1 (Homo sapiens, UniProt Q00613 1-529); conditions: protein: recombinant; tags: N-terminal GST; chain copies: 3; dsDNA, one strand shown
In short: as §1

SPIC = molecular target: T8, SPIC (Homo sapiens, UniProt Q8N5J4 1-248); conditions: protein: recombinant; tags: N-terminal GST; dsDNA, one strand shown
T8 sequence: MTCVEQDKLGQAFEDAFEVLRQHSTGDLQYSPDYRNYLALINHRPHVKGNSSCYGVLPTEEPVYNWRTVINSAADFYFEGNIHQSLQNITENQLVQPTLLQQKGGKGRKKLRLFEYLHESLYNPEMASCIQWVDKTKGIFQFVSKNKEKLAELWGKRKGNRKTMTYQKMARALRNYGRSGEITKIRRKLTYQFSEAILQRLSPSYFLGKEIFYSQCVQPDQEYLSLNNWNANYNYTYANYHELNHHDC
In short: as §1

ELF4 = ELF4 (Homo sapiens, UniProt Q99607 1-663); conditions: protein: recombinant; tags: N-terminal GST; dsDNA, one strand shown
In short: as §1

ELK4 = molecular target: T9, ELK4 (Homo sapiens, UniProt P28324-2 1-405); conditions: protein: recombinant; tags: N-terminal GST; dsDNA, one strand shown
T9 sequence: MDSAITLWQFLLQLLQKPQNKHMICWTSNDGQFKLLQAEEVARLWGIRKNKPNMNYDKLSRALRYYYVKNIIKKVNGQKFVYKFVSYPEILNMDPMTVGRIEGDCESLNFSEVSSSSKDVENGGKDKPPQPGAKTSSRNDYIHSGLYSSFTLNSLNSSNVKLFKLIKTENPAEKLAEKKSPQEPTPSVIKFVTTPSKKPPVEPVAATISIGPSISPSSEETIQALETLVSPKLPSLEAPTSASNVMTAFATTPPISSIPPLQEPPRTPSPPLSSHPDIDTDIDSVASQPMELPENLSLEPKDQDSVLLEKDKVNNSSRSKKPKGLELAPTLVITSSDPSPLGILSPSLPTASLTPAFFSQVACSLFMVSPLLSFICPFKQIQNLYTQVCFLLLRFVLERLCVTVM
In short: as §1

ETV2 = molecular target: T10, ETV2 (Homo sapiens, UniProt O00321 1-342); conditions: protein: recombinant; tags: N-terminal GST; dsDNA, one strand shown
T10 sequence: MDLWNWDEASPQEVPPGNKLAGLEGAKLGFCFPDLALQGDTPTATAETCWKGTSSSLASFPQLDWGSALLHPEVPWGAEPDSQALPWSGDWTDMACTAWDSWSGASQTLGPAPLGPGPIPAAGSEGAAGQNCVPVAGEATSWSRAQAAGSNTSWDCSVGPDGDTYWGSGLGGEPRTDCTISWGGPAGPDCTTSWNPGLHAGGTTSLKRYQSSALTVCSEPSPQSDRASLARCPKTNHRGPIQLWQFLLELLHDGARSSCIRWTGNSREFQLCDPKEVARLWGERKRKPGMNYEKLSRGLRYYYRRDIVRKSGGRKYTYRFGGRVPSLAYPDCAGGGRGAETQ
In short: as §1

ELF3 = molecular target: T11, ELF3 (Homo sapiens, UniProt P78545 1-371); conditions: protein: recombinant; tags: N-terminal GST; dsDNA, one strand shown
T11 sequence: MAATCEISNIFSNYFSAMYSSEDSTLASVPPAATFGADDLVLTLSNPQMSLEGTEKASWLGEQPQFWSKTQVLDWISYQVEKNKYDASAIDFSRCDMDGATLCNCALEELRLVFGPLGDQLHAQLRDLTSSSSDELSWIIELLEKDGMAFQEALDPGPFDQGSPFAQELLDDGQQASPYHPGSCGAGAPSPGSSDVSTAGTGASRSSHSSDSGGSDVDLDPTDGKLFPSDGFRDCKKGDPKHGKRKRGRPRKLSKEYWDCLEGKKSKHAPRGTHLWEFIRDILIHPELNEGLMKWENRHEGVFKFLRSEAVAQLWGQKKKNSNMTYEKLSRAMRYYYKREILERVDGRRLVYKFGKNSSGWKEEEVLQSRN
In short: as §1

CRX = CRX (Homo sapiens, UniProt O43186 1-299); conditions: protein: recombinant; tags: N-terminal GST; dsDNA, one strand shown
In short: as §1

ETV1 = ETV1 (Homo sapiens, UniProt P50549 1-477); conditions: protein: recombinant; tags: N-terminal GST; dsDNA, one strand shown
In short: as §1

ETV1, sequence (P50549 whole entry): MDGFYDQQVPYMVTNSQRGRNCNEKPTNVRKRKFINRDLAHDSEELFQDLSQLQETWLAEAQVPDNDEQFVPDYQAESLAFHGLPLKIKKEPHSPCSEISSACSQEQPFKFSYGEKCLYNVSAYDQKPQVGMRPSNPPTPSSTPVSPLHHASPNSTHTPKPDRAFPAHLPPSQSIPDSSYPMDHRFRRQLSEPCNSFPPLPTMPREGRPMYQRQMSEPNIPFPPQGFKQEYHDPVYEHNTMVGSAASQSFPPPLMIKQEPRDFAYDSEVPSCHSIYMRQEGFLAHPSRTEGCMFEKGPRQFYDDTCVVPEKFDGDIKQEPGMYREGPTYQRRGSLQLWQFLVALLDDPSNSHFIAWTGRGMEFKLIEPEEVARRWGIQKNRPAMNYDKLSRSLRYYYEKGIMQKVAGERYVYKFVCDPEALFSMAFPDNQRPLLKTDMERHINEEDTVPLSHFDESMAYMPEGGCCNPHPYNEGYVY
CRX, sequence (O43186 whole entry): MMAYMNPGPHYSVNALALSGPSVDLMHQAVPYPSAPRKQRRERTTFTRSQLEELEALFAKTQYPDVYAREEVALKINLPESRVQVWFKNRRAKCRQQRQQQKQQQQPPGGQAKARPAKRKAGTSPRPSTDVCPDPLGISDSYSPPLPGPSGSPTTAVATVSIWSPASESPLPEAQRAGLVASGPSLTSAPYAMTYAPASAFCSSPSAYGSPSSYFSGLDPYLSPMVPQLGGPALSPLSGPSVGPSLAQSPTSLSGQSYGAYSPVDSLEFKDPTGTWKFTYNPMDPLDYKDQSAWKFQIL
ETV5, sequence (P41161 whole entry): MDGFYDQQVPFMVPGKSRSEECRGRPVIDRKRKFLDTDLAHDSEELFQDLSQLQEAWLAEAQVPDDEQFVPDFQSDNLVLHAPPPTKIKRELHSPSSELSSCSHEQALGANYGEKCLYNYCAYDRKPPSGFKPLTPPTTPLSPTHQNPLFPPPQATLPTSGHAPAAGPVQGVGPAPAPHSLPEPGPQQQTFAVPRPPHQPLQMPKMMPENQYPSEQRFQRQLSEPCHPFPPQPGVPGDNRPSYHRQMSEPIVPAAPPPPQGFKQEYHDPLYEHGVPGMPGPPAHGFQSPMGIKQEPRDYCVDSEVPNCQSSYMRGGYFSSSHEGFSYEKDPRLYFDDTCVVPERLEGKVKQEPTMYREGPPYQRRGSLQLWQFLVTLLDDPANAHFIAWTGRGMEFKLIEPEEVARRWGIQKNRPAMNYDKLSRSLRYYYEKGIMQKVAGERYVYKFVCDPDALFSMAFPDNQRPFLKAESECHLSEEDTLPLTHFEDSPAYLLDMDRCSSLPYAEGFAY
ELF1, sequence (P32519 whole entry): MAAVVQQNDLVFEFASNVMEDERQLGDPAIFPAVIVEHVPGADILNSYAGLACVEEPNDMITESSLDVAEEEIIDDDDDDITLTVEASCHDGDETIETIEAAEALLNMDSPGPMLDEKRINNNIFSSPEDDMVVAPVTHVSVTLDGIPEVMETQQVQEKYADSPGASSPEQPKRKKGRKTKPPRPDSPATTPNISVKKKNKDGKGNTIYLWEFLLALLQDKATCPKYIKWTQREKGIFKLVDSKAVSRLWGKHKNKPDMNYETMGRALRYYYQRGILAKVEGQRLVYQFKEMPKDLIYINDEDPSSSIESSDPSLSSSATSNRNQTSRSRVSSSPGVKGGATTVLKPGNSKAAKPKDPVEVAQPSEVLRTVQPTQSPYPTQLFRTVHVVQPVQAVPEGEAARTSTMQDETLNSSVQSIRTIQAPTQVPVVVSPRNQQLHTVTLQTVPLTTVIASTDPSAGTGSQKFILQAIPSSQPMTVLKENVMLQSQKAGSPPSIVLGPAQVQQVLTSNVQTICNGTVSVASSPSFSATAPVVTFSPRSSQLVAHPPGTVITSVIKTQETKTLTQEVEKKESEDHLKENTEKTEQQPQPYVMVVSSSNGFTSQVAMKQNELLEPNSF
ELF4, sequence (Q99607 whole entry): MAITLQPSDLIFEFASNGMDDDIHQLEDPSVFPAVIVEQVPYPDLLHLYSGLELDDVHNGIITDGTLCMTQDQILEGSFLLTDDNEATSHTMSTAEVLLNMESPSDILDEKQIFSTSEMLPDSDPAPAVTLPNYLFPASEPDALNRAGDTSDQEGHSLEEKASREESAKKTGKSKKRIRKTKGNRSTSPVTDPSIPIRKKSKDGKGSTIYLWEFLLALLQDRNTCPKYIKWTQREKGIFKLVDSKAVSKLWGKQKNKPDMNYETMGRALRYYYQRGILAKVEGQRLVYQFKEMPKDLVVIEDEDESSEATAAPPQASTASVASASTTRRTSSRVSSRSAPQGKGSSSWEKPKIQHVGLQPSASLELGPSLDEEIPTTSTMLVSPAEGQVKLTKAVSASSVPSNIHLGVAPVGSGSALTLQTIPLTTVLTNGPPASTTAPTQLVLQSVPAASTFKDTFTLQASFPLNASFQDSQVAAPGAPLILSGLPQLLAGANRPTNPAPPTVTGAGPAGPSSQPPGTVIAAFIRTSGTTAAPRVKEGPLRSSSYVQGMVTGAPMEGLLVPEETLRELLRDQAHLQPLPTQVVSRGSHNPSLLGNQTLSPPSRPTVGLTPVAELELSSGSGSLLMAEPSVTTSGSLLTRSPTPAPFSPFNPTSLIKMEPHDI
HSF1, sequence (Q00613 whole entry): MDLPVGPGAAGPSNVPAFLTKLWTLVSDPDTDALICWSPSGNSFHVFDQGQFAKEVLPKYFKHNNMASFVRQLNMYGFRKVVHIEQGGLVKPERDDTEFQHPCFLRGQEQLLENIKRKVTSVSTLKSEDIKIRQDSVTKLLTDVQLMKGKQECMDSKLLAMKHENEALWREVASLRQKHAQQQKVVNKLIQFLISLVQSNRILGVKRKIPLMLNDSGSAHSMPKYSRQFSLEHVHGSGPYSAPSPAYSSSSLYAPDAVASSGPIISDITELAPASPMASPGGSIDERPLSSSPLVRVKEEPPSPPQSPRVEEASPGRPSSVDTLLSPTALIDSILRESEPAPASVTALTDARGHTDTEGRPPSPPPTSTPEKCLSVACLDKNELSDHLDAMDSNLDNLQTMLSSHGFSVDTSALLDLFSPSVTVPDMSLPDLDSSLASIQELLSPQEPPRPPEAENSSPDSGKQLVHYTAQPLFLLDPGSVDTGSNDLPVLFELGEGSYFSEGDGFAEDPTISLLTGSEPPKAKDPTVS

TTACGT
binding signal (FLI1): 1.19 fold enrichment (6-mer frequency, TF over GST control) | binding signal (ELK1): 1.09 fold enrichment (6-mer frequency, TF over GST control) | binding signal (GABPA): 1.2 fold enrichment (6-mer frequency, TF over GST control) | binding signal (ERG): 1.07 fold enrichment (6-mer frequency, TF over GST control) | binding signal (ELF1): 1.07 fold enrichment (6-mer frequency, TF over GST control) | binding signal (EHF): 1.1 fold enrichment (6-mer frequency, TF over GST control) | binding signal (SPI1): 1.09 fold enrichment (6-mer frequency, TF over GST control) | binding signal (ELK3): 1.05 fold enrichment (6-mer frequency, TF over GST control) | binding signal (FEV): 1.04 fold enrichment (6-mer frequency, TF over GST control) | binding signal (ETV5): 1.19 fold enrichment (6-mer frequency, TF over GST control) | binding signal (HSF1): 1.21 fold enrichment (6-mer frequency, TF over GST control) | binding signal (SPIC): 1.07 fold enrichment (6-mer frequency, TF over GST control) | binding signal (ELF4): 1.11 fold enrichment (6-mer frequency, TF over GST control) | binding signal (ELK4): 1.12 fold enrichment (6-mer frequency, TF over GST control) | binding signal (ETV2): 1.2 fold enrichment (6-mer frequency, TF over GST control) | binding signal (ELF3): 1.14 fold enrichment (6-mer frequency, TF over GST control) | binding signal (CRX): 1.74 fold enrichment (6-mer frequency, TF over GST control) | binding signal (ETV1): 1.06 fold enrichment (6-mer frequency, TF over GST control)
